Laboratory results as given in PubChem BioAssay (EPA / NIEHS).
The source made the active and inactive calls. The calls were made as follows: active = hit-call score of the fitted dose curve at least 0.9, where 1 is the maximum; inactive = score below 0.9.

assay: CEETOX_H295R_11DCORT: CeeTox H295R High-throughput Steroidogenesis Assay for 11-Deoxycortisol (11DCORT) (AID 2283432); details: actives raise or lower the signal;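 as to AC50: 11-deoxycortisol secreted into the medium measured by LC-MS/MS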
Procedure: CEETOX_H295R is a cell-based, multiplexed-readout assay that uses H295R, a human adrenal gland cell line, with measurements taken at 48 hours after chemical dosing in a 96-well plate.CEETOX_H295R_11DCORT is one of 23 assay component(s) measured or calculated from the CEETOX_H295R assay. It is designed to make measurements of hormone induction, a form of inducible reporter, as detected with absorbance signals by HPLC-MS-MS technology.Data from the assay component CEETOX_H295R_11DCORT was analyzed into 1 assay endpoint. This assay endpoint, CEETOX_H295R_11DCORT, was analyzed with bidirectional fitting relative to DMSO as the negative control and baseline of activity. Using a type of inducible reporter, gain or loss-of-signal activity using HPLC-MS-MS was used to understand synthesis of 11-Deoxycortisol in H295R cell line at 48hr of chemical exposure. To generalize the intended target to other relatable targets, this assay endpoint is annotated to the steroid hormone intended target family, where the subfamily is glucocorticoids.
Cell culture and media preparation procedures were conducted in accordance with OECD Test No. 456 guidelines, with minor modifications. H295R cells (ATCC CRL-2128) were expanded for 5 passages and frozen in batches in liquid nitrogen. Prior to the steroidogenesis assay, H295R cells were thawed and passed at least 4 times. The maximum passage was 10. Cells were maintained in a 1:1 mixture of DMEM/F12 supplemented with 5ml/L ITS+ Premix (BD Bioscience) and 12.5 ml/L Nu-Serum (BD Bioscience). After seeding cells into 96-well plates at 50-60% confluency, cells were allowed to adhere overnight. Prior to chemical testing, culture medium was replaced with 175 uL medium containing 10 uM forskolin to stimulate steroidogenesis for 48 hours. Following prestimulation, forskolin medium was replaced with medium containing test chemical solubilized in DMSO (ensuring a final concentration of 0.1% DMSO). Test chemicals were incubated for 48 hours, then the medium was removed and split into 2 vials containing approximately 75uL each, and stored at -80 C prior to hormone analysis. For steroid quantification, media samples were shipped to OpAns, LLC (Durham, NC) on dry ice, and samples were thawed to room temperature prior to liquid-liquid extraction. Steroid hormones were extracted from media samples using methyl tertbutyl ether (MTBE). An extra derivatization with dansyl chloride was included for estrogen (estrone and estradiol) detection only. Steroid hormones were separated by HPLC, eluted using a reverse phase C18 gradient with electrospray positive ionization, followed by quantification by tandem mass spectrometry (MS/MS). Data were acquired on a MassHunter Workstation Acquisition version B03.01 (Agilent Technologies, Inc.) and processed using MassHunter Quantitative Analysis for QQQ. Accuracy was determined for each hormone analyte from 3 standards to determine upper and lower limits of quantification (ULOQ and LLOQ, respectively) using a 7-point standard curve. Precision and accuracy of the extraction and quantification methods were calculated as the percent relative standard deviation (%RSD) of the spiked standards and percent spiked standard recovered, respectively. The goal was to achieve 100% accuracy (i.e., recover all spiked-in standard at quantification with minimal loss during run time) and good precision (i.e., have %RSD <15% to ensure reproducibility). Test medium was removed following chemical exposure, and cell viability was evaluated in the same wells by MTT. MTT procedures were as follows: after removal of test medium, 500 uL of 0.5 mg/ml of 3-[4,5-dimethylthiazol-2-y]2,5-diphenyltetrazoliumbromide solution was added to the cells. Following a 4-hour incubation at 37 C and 5% CO2 to allow formazan-crystal formation, the MTT solution was removed and blue formazan salt crystals were solubilized using 500uL anhydrous isopropanol with shaking for 20 minutes. […]

Structure (SMILES)	outcome	AC50
COP(=O)(NC(C)=O)SC (stereo not drawn)	inactive	
CCCSP(=O)(OCC)SCCC	inactive	
COc1ccc(C(=CC(=O)N2CCOCC2)c2ccc(Cl)cc2)cc1OC	inactive	
CCOC(=O)COc1cc(-c2nn(C)c(OC(F)F)c2Cl)c(F)cc1Cl	inactive	
C#CC(C)(C)NC(=O)c1cc(Cl)cc(Cl)c1		19.1 µM (active)
CNC(=O)Oc1cccc2c1OC(C)(C)O2	inactive	
CCOP(=S)(OCC)Oc1ccc([N+](=O)[O-])cc1		2.57 µM (active)
CCOP(=S)(OCC)Oc1cc(C)nc(C(C)C)n1		50 µM (active)
CCOP(=S)(OCC)Oc1ccc2c(C)c(Cl)c(=O)oc2c1		5 µM (active)
CCOP(=O)(NC(C)C)Oc1ccc(SC)c(C)c1 (stereo not drawn)		24 µM (active)
CNC(=O)ON=C(C)SC	inactive	
Nc1nc(N)nc(NC2CC2)n1	inactive	
CSc1nnc(C(C)(C)C)c(=O)n1N	inactive	
CCNc1nc(Cl)nc(NC(C)(C)C#N)n1	inactive	
O=C(O)c1cc(Oc2ccc(C(F)(F)F)cc2Cl)ccc1[N+](=O)[O-]	inactive	
CNc1cnn(-c2cccc(C(F)(F)F)c2)c(=O)c1Cl		11.5 µM (active)
CCCOCC(=Nc1ccc(Cl)cc1C(F)(F)F)n1ccnc1	inactive	
FC(F)C(F)(F)OCC(Cn1cncn1)c1ccc(Cl)cc1Cl (stereo not drawn)	inactive	
